# KCNQ2 pot – KCNQ2 (rat) channel potentiation; O88943; CHO-K1 KCNQ2, FluxOR thallium flux fluorescence; hits give high values; B-score at 10 µM; hit rate 0.54% among 310,000;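 active means fluorescence ratio B-score at least 3 SD of library B-scores, with initial fluorescence B-score within 3 of them, cut at about 5.3 in these data; same plate scores as AID 2156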;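 further: B-score of peak minus minimum over baseline fluorescence ratio after K+ and Tl+ stimulus; positive B-score means potentiation of KCNQ2 with more thallium influx and brighter signal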
# KCNQ2 block – inhibitors of rat KCNQ2 potassium channel; O88943; CHO-K1 KCNQ2, FluxOR thallium flux, 20 min; hits give low values; B-score at 10 µM; hit rate 1.1% among 310,000;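 active means fluorescence ratio B-score at most minus 3 library SDs, with starting brightness B-score within 2 library SDs, cut at about -5.5 in these data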
# Kir21 conf inh – confirmation of mouse Kir2.1 potassium channel inhibitors | Kir2.1-expressing cells, FluxOR thallium flux fluorescence; hits give low values | shares compounds with KCNQ2 pot | Tl flux remaining, % of negative control (hits give low values), % at 10 µM | AID 2032 | hit rate 41% among 2,300;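 active means Primary-screen hit whose thallium flux fell at least 3 control SD below untreated wells in both duplicates, with normal baseline fluorescence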;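 further: 0% = blank wells without stimulus and 100% = stimulated no-compound controls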
# Target sequence (P35561 whole entry, looked up): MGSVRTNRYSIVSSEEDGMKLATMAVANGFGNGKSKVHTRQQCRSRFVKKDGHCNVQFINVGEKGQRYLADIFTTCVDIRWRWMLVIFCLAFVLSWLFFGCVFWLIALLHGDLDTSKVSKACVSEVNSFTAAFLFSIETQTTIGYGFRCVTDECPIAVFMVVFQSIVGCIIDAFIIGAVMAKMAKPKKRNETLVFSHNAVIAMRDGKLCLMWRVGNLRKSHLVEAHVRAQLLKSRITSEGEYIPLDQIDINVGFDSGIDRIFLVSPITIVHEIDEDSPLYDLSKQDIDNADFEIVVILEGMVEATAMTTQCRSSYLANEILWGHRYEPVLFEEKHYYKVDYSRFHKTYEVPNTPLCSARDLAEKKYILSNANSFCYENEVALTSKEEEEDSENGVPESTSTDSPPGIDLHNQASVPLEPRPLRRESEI
# HEK293 ctr – alters thallium flux in parental HEK293 cells, Kir2.1 counter-screen; FluxOR thallium flux fluorescence; 0% = unstimulated blank wells; AID 2105; shares compounds with KCNQ2 pot; FluxOR signal as % of negative control (100 = no effect), % at 10 µM; hit rate 19% among 2,300;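 active means dye signal at least 3 control SD above or below untreated wells in both duplicates, raw fluorescence within 3, either direction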;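 further: percent is based on the flux ratio of peak minus minimum fluorescence over baseline F0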
# CHO-K1 Tl ctr – alters thallium flux in parental CHO-K1 cells, KCNQ2 counter-screen | shares compounds with KCNQ2 pot | FluxOR thallium flux fluorescence; zero = vehicle mean+3SD, 100% = vehicle-minus-blank window | activity increase over 3SD of controls, % at 10 µM | hit rate 43% among 1,200 | AID 2282;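 active means signal rise of at least 3 SD above the untreated control mean, in both duplicate wells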;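 further: counter screen of KCNQ2 potentiator hits so any rise reflects channel-independent effects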
# KCNQ1 pot spec – selectivity of KCNQ2 potentiators: effect on human KCNQ1; shares compounds with KCNQ2 pot; CHO KCNQ1 stable, FluxOR thallium flux fluorescence; beyond 3SD, as % of vehicle-control signal; activation over 3SD threshold, % at 10 µM; hit rate 28% among 1,200; AID 2283;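 active means fluorescence ratio rise of at least 3 SD of vehicle wells above their mean, in both replicate wells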;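 further: 0% = vehicle mean plus 3 SD and 100% = vehicle minus unstimulated blank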
# KCNQ2 pot conf – rat KCNQ2 channel potentiator confirmation; hit rate 68% among 1,200; potentiation, less the hit threshold, % at 10 µM; CHO-KCNQ2 cells, FluxOR thallium flux fluorescence; shares compounds with KCNQ2 pot;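 active means fluorescence ratio rising 3 SD or more over the vehicle control mean in both replicates, plus primary screen hit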;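 further: peak minus minimum thallium fluorescence divided by baseline after K/Tl stimulus; 0% = vehicle mean plus 3 SD and 100% = vehicle minus unstimulated blank difference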
# Kir21 spec – tests whether KCNQ2 potentiators also affect mouse Kir2.1. shares compounds with KCNQ2 pot. HEK293 Kir2.1, FluxOR thallium flux fluorescence. activity over 3SD threshold, % at 10 µM. hit rate 2% among 1,200. AID 2345;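 active means fluorescence ratio rise of at least 3 SD above the vehicle-control mean, seen in both replicates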;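 further: 0% = vehicle mean plus 3 SD and 100% = vehicle minus no-stimulus blank window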
# KCNQ2 W236L MoA – KCNQ2 potentiators acting on retigabine-insensitive rat KCNQ2 W236L mutant; shares compounds with KCNQ2 pot; CHO KCNQ2-W236L, automated patch clamp current; current increase over 3SD of negative controls (%), hits give high values, % at 25 µM; hit rate 10% among 940; AID 2558;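 active means current increase at least 3 SD of the untreated controls above them in both duplicate recordings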
# An asterisk follows results filed as active; i = inactive; nt = not tested or not shown. Rows were chosen to be rich in hits. Some 1.6% of all compounds tested hit in one or more screens of this group.
SMILES,KCNQ2 pot,KCNQ2 block,Kir21 conf inh,HEK293 ctr,others
COc1c(C)cc(S(=O)(=O)NCc2ccccn2)c(C)c1C,0.4,i,nt,nt,
CCC(NC(=S)NC1CCCCC1)c1ccc(C(C)C)cc1 (stereo not given),14*,i,i,i,CHO-K1 Tl ctr=18*;KCNQ1 pot spec=-25;KCNQ2 pot conf=54*;Kir21 spec=-32;KCNQ2 W236L MoA=i
COc1ccc(/C=C/C(=O)CC(O)(c2ccccc2)C(F)(F)F)cc1 (stereo not given),nt,i,nt,nt,
C/C(=C\c1ccccc1)C(=O)NCCc1ccccc1,nt,i,nt,nt,
O=C(Nc1cccc(NC(=O)c2ccco2)c1)c1cccc(Br)c1,1.4,i,nt,nt,
CCCCCC1(C)NC(=S)N(c2ccccc2)N1 (stereo not given),nt,i,nt,nt,
CN(C)CCN(C(=O)c1ccc2c(c1)OCCO2)c1nc2cc3c(cc2s1)OCO3,nt,i,nt,nt,
C=CCSc1nnc(NC(=O)c2nc(SCC)ncc2Cl)s1,2.4,i,nt,nt,
CC(C)c1ccccc1NS(=O)(=O)c1cccs1,0.4,i,nt,nt,
O=C1CC(=O)N(CCNc2ncc(C(F)(F)F)cc2Cl)C(=O)N1,1.7,i,nt,nt,
CCOc1ccc(C(=O)Nc2cccc(C(=O)O)c2)cc1Cl,1.1,i,nt,nt,
O=S(=O)(NCc1ccco1)c1ccccc1Br,1.3,i,nt,nt,
O=C(CCN1C(=O)C2C3CCC(C3)C2C1=O)OCC(=O)c1ccc(Cl)cc1 (stereo not given),0.99,i,nt,nt,
CCOc1ccc(-n2cc(-c3ccccc3)c3c(=S)nc[nH]c32)cc1,6.9*,i,i,148%*,CHO-K1 Tl ctr=11*;KCNQ1 pot spec=-16;KCNQ2 pot conf=0.0*;Kir21 spec=-27;KCNQ2 W236L MoA=i
COc1ccc(Nc2nc(N3CCCC3)c3ccccc3n2)cc1,0.61,i,21%*,i,
CC1CCN(c2ccccc2NC(=S)NC(=O)c2ccco2)CC1,5.9*,i,i,i,CHO-K1 Tl ctr=-5;KCNQ1 pot spec=-8;KCNQ2 pot conf=-7;Kir21 spec=-30
CC(NC(=O)CC1CCCCC1)c1ccccc1 (stereo not given),5.3*,i,i,i,CHO-K1 Tl ctr=-1;KCNQ1 pot spec=-18;KCNQ2 pot conf=7.1*;Kir21 spec=-40;KCNQ2 W236L MoA=i
O=C(NC(=S)Nc1ccccn1)c1cc(-c2ccccc2)nc2ccccc12,1.7,i,nt,nt,
CNCC[C@H](Oc1cccc2ccccc12)c1cccs1,nt,i,i,i,
COc1ccc(OCC(=O)NC(=S)N2CCCc3ccccc32)cc1,nt,i,nt,nt,
Cc1ccc(NC(=O)CC(O)(C(F)(F)F)C(F)(F)F)cc1,9.7*,i,i,i,CHO-K1 Tl ctr=-6;KCNQ1 pot spec=-13;KCNQ2 pot conf=36*;Kir21 spec=-23;KCNQ2 W236L MoA=3.0%*
O=C(c1ccncc1)N1N=C(C2CC2)CC1(O)C(F)(F)F (stereo not given),6.5*,i,i,i,CHO-K1 Tl ctr=56*;KCNQ1 pot spec=-9;KCNQ2 pot conf=-21;Kir21 spec=-43
O=C(CCc1nnc(Cc2ccc(-c3ccccc3)cc2)o1)NCCc1cccnc1,nt,i,nt,nt,
C=CCn1c(NCc2ccccc2OC)nc2ccccc21,nt,i,nt,nt,
COc1ccc2c(c1)-c1c(ssc1=S)C(C)(C)N2C(=O)CSC1=NCCS1,nt,i,nt,nt,
SMILES,KCNQ2 pot,KCNQ2 block,Kir21 conf inh,HEK293 ctr,others
COc1ccc(S(=O)(=O)NCc2cccnc2)cc1C(=O)Nc1ccccc1,1.9,i,nt,nt,
CCOc1ccc(C(C)NC(=S)NCc2ccc(F)cc2)cc1 (stereo not given),2.9,i,nt,nt,
O=C(NCc1ccc(Cl)cc1)C1CCC(CNS(=O)(=O)c2ccccc2)CC1 (stereo not given),nt,i,nt,nt,
S=C(Nc1ccccc1)N1CCCCC1,6.9*,i,i,i,CHO-K1 Tl ctr=-14;KCNQ1 pot spec=6.3*;KCNQ2 pot conf=-14;Kir21 spec=-29
COc1ccc(Cc2noc(CN3CCN(Cc4cccc(Cl)c4)CC3)n2)cc1OC,7.2*,i,i,i,CHO-K1 Tl ctr=43*;KCNQ1 pot spec=-16;KCNQ2 pot conf=-26;Kir21 spec=-14
CC(C)(C)c1ccc(NC(=O)NC2CCCc3ccccc32)cc1 (stereo not given),nt,i,nt,nt,
Cc1cccc(NC(=O)CN(C2=NC3CS(=O)(=O)CC3S2)c2ccccc2F)c1 (stereo not given),0.67,i,nt,nt,
Cc1c(NC(=O)COC(=O)c2cc(-c3cccc4ccccc34)nc3ccccc23)c(=O)n(-c2ccccc2)n1C,nt,i,nt,nt,
CN(C)CCCN1c2ccccc2Sc2ccc(Cl)cc21,0.4,i,28%*,i,
CCN1CCN(C(=O)/C=C/c2ccc(C)o2)CC1,nt,i,nt,nt,
Fc1ccc(C(CCNCc2ccccn2)c2ccc(Cl)cc2)cc1 (stereo not given),nt,i,34%*,i,
Cc1ccccc1NC(=S)NC(=O)c1cc(-c2ccccc2)nc2ccccc12,6.2*,i,i,i,CHO-K1 Tl ctr=-11;KCNQ1 pot spec=8.8*;KCNQ2 pot conf=-22;Kir21 spec=-18
Cc1cc(C(=O)c2ccc(C(C)(C)C)cc2)c(NC(=O)CCl)s1,0.85,i,nt,nt,
CC(C(=O)NCCCc1ccccc1)n1cccc1C(=O)c1ccccc1 (stereo not given),nt,i,64%*,i,
CCN(CC)c1nc(C#N)nc(N(CC)CC)n1,nt,i,nt,nt,
O=C(CN1CCCc2ccccc21)NCCc1ccc(F)cc1,nt,i,46%*,i,
COc1cc(OC)cc(C(=O)NNC(=O)C(=O)Nc2cc(OC)c(Cl)cc2OC)c1,9.3*,i,i,182%*,CHO-K1 Tl ctr=-2;KCNQ1 pot spec=-13;KCNQ2 pot conf=-4;Kir21 spec=-26;KCNQ2 W236L MoA=i
COc1ccc(CCNC(=O)CN2C(=O)COc3ccc(S(=O)(=O)N4CCCC4)cc32)c(OC)c1,0.46,i,nt,nt,
CC(C)c1ccc(C(C)NCCS(=O)(=O)c2ccc(Br)cc2)cc1 (stereo not given),nt,i,nt,nt,
COc1cc(NC(=O)c2ccc3c(c2)S(=O)(=O)N=C2CCCCCN23)cc(OC)c1,1,i,nt,nt,
CCOc1cc(CNn2cn[nH]c2=S)cc(Cl)c1OCc1ccccc1F,nt,i,nt,nt,
COc1ccc(NS(=O)(=O)c2cccc(C(=O)NNC(=O)CNC(=O)c3ccc(C)cc3)c2)cc1,nt,i,nt,nt,
CCOC(=O)N1CCN(C(=S)NC(=O)c2ccc(F)c(F)c2)CC1,nt,i,nt,nt,
CSc1ccccc1NC(=O)CN(c1cc(C)cc(C)c1)S(C)(=O)=O,nt,i,nt,nt,
